What all share (format): functional
Assay [1] concerns Plasmodium falciparum. The experiment in a line: GSK_TCMDC: Inhibition of Plasmodium falciparum 3D7 in whole red blood cells, using parasite LDH activity as an index of growth. Test compounds present at 2uM.
Assay [2] has as its system Plasmodium falciparum. Briefly: GSK_TCMDC: Inhibition of Plasmodium falciparum Dd2 in whole red blood cells, using parasite LDH activity as an index of growth. Test compounds present at 2uM.
The test system of a further assay is HepG2. Briefly: GSK_TCMDC: Percent inhibition of human HepG2 cell line. Test compounds present at 10uM.

The Inhibition is the share of the control response that was lost under treatment. Higher therefore signals strong suppression. For the compound `COc1ccc(-c2nc3c(NCc4ccccc4)nccc3[nH]2)c(OC)c1`, the Inhibition with Plasmodium falciparum [1] was found to be 99%; in the assay with Plasmodium falciparum [2], 21%; in the assay with HepG2, 16%.
With `Cl.FC(F)(F)c1ccc2c(NCCc3ccccc3)ccnc2c1`, the Inhibition in the assay with Plasmodium falciparum [1] is on record as 87%; in the assay on Plasmodium falciparum [2], 9%; with HepG2, 14%.
As to `COc1ccc(-c2ccc(NC(=O)c3ccc(Cl)cc3)cc2)cc1CN(C)CCO.O=C(O)C(F)(F)F`, the values for the Inhibition in the assay on Plasmodium falciparum [1], in the assay on Plasmodium falciparum [2] and in the assay with HepG2 were 92%, 43% and 43%, respectively.
With `Cc1cccc2nc(-c3cccc(-c4cccc(NC(=O)c5ccoc5)c4)c3)[nH]c12`, the Inhibition in the assay on Plasmodium falciparum [1] came to 99%; in the assay with Plasmodium falciparum [2], 71%; in the assay with HepG2, 19%.
The corresponding values for `CCC1CN(CCCn2c3ccccc3c3ccccc32)C(CC)CN1.Cl` (stereo not drawn) are 89%, 0% and 69%.
The corresponding values for `CNC(=O)c1cncc(/C=C/c2ccccc2S(N)(=O)=O)c1` are 100%, 77% and 17%.
Regarding `Cl.Clc1ccc(C2CCN(CCCOc3ccc4c(c3)CCNCC4)CC2)cc1`, the Inhibition in the assay with Plasmodium falciparum [1] came out at 98%; in the assay on Plasmodium falciparum [2], 28%; in the assay on HepG2, 93%.
Turning to `CCN(CCCN1CCCCC1)c1cc(C)nc(Nc2ccc(C)cc2C(F)(F)F)n1.O=C(O)C(F)(F)F`, the Inhibition in the assay on Plasmodium falciparum [1] amounted to 100%; in the assay on Plasmodium falciparum [2], 35%; with HepG2, 23%.
The corresponding values for `COc1ccc(C2CC(c3cccs3)=NN2C(=O)c2ccco2)cc1OC` (stereo not drawn) are 100%, 97% and 0%.
With `CC(C)CCN1CCC(Oc2cccc(NC(=O)c3ccc(C(F)(F)F)cc3)c2)CC1.O=C(O)C(F)(F)F`, the values for the Inhibition in the assay on Plasmodium falciparum [1], in the assay on Plasmodium falciparum [2] and with HepG2 were 98%, 6% and 39%, respectively.
Taken in the same sequence, the figures for `COc1ccc(-c2ccc(NC(=O)c3ccc(C#N)cc3)cc2)cc1CN1CCN(C)CC1.O=C(O)C(F)(F)F` were 93%, 49% and 21%.
As for `CN1CCC(NCc2ccc(-c3cccc(S(=O)(=O)NCCc4ccccn4)c3)cc2)CC1.O=C(O)C(F)(F)F`, the values for the Inhibition in the assay with Plasmodium falciparum [1], in the assay on Plasmodium falciparum [2] and in the assay with HepG2 were 84%, 0% and 42%, respectively.
As for `Cc1cccc(Nc2nc3nonc3nc2Nc2cccc(Cl)c2Cl)c1C`, the Inhibition came to 91% in the assay with Plasmodium falciparum [1], 95% with Plasmodium falciparum [2] and 88% in the assay with HepG2.
Taken in the same sequence, the figures for `CC(C)(C)OC(=O)N[C@@H](Cc1ccccc1)C(=O)Nc1cccc(-c2cccc(NC(=O)[C@H](Cc3ccccc3)NC(=O)OC(C)(C)C)c2)c1` were 100%, 97% and 10%.
`CN1CCCN(c2ccnc3cc4c(cc23)N(C(=O)c2ccc(Cl)c(Cl)c2)CC4)CC1.Cl`: the Inhibition was found to be 100% in the assay on Plasmodium falciparum [1], 73% with Plasmodium falciparum [2] and 20% in the assay on HepG2.
Taken in the same sequence, the figures for `Cc1ccc(C)c(CN2CCC(CNC(=O)c3cc4ccc5cccnc5c4[nH]3)CC2)c1` were 95%, 10% and 25%.
The corresponding values for `CN(C)Cc1cc(Nc2ccnc3cc(Cl)ccc23)ccc1O.Cl` are 100%, 100% and 36%.
Regarding `COc1ccc2nccc([C@@H](O)CN3CCC(NC(=O)c4ccc(OC)c(N)c4)CC3)c2c1.CS(=O)(=O)O`, the results for the Inhibition with Plasmodium falciparum [1], with Plasmodium falciparum [2] and in the assay with HepG2 were 93%, 0% and 9%, respectively.
Take `O=C(O)C(F)(F)F.c1ccc(CNCc2cccc(-c3cccc(-c4nc5ccccc5[nH]4)c3)c2)cc1`: the Inhibition with Plasmodium falciparum [1] is recorded as 100%; in the assay on Plasmodium falciparum [2], 38%; with HepG2, 12%.
Consider `COc1cc(Cc2cnc(N)nc2N)cc(OCCCc2cc(OCc3ccccc3)no2)c1OC`, for which the Inhibition is 86% in the assay with Plasmodium falciparum [1], 4% in the assay with Plasmodium falciparum [2] and 30% in the assay on HepG2.
Taken in the same sequence, the figures for `CN(C)CCNCc1nc(-c2ccc3c(Nc4ccc(Oc5ccccc5)cc4)ccnc3c2)cs1` were 100%, 100% and 8%.
Taken in the same sequence, the figures for `CCC[C@@H]([C@@H](CC(C)C)C(=O)N[C@@H](CCCCNC(=O)c1cccc(OC)c1)C(=O)Nc1nccs1)N(O)C=O` were 100%, 99% and 5%.
The corresponding values for `O=C(NC1CCC(N2CCN(c3cccc(C(F)(F)F)c3)CC2)CC1)c1cc2ccccc2[nH]1` (stereo not drawn) are 99%, 22% and 23%.
Consider `Cc1cccc2nc(-c3cccc(-c4ccc(CNCCc5ccncc5)cc4)c3)[nH]c12.O=C(O)C(F)(F)F`, for which the Inhibition in the assay with Plasmodium falciparum [1] is reported as 100%; in the assay on Plasmodium falciparum [2], 100%; in the assay with HepG2 it was 40%.
As to `CCc1c[nH]c2c(N3CCCC3=O)cc(C(=O)N[C@@H](Cc3ccccc3)[C@H](O)CNC(C)(C)c3cccc(OC)c3)cc12`, the Inhibition with Plasmodium falciparum [1] stood at 93%; with Plasmodium falciparum [2], 98%; in the assay with HepG2, 0%.
Take `Cc1nc2c(c([O-])c1Cl)-c1ccc(Oc3cccc(C(F)(F)F)c3)cc1C2=O.[Na+]`: the Inhibition in the assay with Plasmodium falciparum [1] is listed as 94%; in the assay on Plasmodium falciparum [2], 95%; in the assay on HepG2 it was 25%.
For `CN(c1ncc(-c2cccc(CNCc3ccccc3O)c2)cn1)C1CCCCC1`, the Inhibition in the assay with Plasmodium falciparum [1] was 95%; with Plasmodium falciparum [2] it was 71%; in the assay on HepG2, 12%.
Taken in the same sequence, the figures for `O=C(c1ccc([N+](=O)[O-])o1)N1CCN(c2nc3c(F)cc(F)cc3s2)CC1` were 93%, 86% and 0%.
For the compound `CCN1CCN(CC(O)CNC(=O)Nc2ccc(Cl)cc2)CC1.O=C(O)C(F)(F)F` (stereo not drawn), the Inhibition with Plasmodium falciparum [1] is reported as 100%; in the assay with Plasmodium falciparum [2] it was 99%; with HepG2, 29%.
Consider `CC(C)(C)c1ccc(OCC(=O)NC2CCN(c3ccnc4cc(Cl)ccc34)C2)cc1.O=C(O)C(F)(F)F` (stereo not drawn), for which the Inhibition with Plasmodium falciparum [1] came out at 98%; in the assay on Plasmodium falciparum [2], 100%; with HepG2, 17%.
For the compound `CCOc1cc(C(C)C)ccc1C1CCN(CCCCNC(=O)c2ccc(NC(=O)c3ccc(Cl)cc3)cc2)CC1`, the results for the Inhibition in the assay on Plasmodium falciparum [1], with Plasmodium falciparum [2] and with HepG2 were 100%, 98% and 32%, respectively.
Taken in the same sequence, the figures for `Cc1ccc(OCCCCONC(=O)c2ccccc2)cc1` were 96%, 1% and 6%.
The corresponding values for `CNC(=O)c1c(NC(=O)c2cccs2)sc2c1CCCC2` are 94%, 2% and 2%.
The corresponding values for `Cc1ccc2nc(C)n(C3CCN(C(=O)C4(c5ccccc5)CC4)CC3)c2c1` are 100%, 83% and 8%.
For `N#Cc1cccc(C(=O)Nc2ccc(-c3nc4ccccc4[nH]3)cc2)c1`, the Inhibition in the assay with Plasmodium falciparum [1] is 91%; with Plasmodium falciparum [2] it was 38%; in the assay on HepG2, 33%.
The corresponding values for `COc1ccc2c(c1)Nc1ccc(Cl)cc1C2N.O=S(=O)(O)O` (stereo not drawn) are 100%, 99% and 16%.
On to `Cc1ccc(C(=O)N2CCN(Cc3nccs3)CC2)cc1`, for which the Inhibition with Plasmodium falciparum [1] stood at 86%; with Plasmodium falciparum [2], 0%; in the assay on HepG2, 0%.
For the compound `CC(C)C[C@H](NC(=O)[C@H](Cc1ccccc1)N(C[C@H](Cc1ccccc1)NC(=O)OC(C)(C)C)C(=O)C(F)(F)F)C(=O)NC1CCN(Cc2ccccc2)CC1`, the Inhibition in the assay on Plasmodium falciparum [1] was 92%; in the assay with Plasmodium falciparum [2], 82%; in the assay on HepG2, 13%.
In the case of `COc1cc(Cc2cnc(N)nc2N)cc(OCCCCC2SC(=O)NC2=O)c1Br` (stereo not drawn), the Inhibition in the assay on Plasmodium falciparum [1] stood at 94%; with Plasmodium falciparum [2] it was 0%; in the assay on HepG2, 15%.
Regarding `Cn1c(-c2ccccc2)cc2c3c(N)nc(N)nc3ccc21`, the Inhibition is given as 100% in the assay on Plasmodium falciparum [1], 30% with Plasmodium falciparum [2] and 27% in the assay with HepG2.
Regarding `CS(=O)(=O)O.N#Cc1ccc(CNCCCCCCNCc2ccc(C#N)c3ccccc23)c2ccccc12`, the Inhibition in the assay with Plasmodium falciparum [1] was found to be 100%; in the assay with Plasmodium falciparum [2], 96%; with HepG2 it was 51%.
In the case of `CN(C)CCNC(=O)c1cc2c(-c3ccc(Cl)cc3)nn(C)c2s1`, the Inhibition in the assay on Plasmodium falciparum [1] came out at 98%; in the assay with Plasmodium falciparum [2] it was 81%; in the assay with HepG2 it was 18%.
As to `O=C(CSc1nc2ccccc2c(=O)n1C1CC1)Nc1cc(C(F)(F)F)ccc1Cl`, the results for the Inhibition in the assay with Plasmodium falciparum [1], in the assay on Plasmodium falciparum [2] and with HepG2 were 97%, 96% and 5%, respectively.
Consider `CS(=O)(=O)c1ccc(CNCc2ccc(-c3cccc(-c4nc5cc(C(F)(F)F)ccc5[nH]4)c3)cc2)cc1.O=C(O)C(F)(F)F`, for which the Inhibition in the assay with Plasmodium falciparum [1] worked out at 100%; in the assay on Plasmodium falciparum [2] it was 100%; in the assay with HepG2, 54%.
Turning to `Cc1cc(C)c(-c2n[nH]c3c2C(c2cccc(Cl)c2)N(Cc2ccco2)C3=O)c(O)c1` (stereo not drawn), the Inhibition in the assay on Plasmodium falciparum [1] amounted to 96%; in the assay on Plasmodium falciparum [2] it was 89%; with HepG2, 0%.
Taken in the same sequence, the figures for `CC(C)CC(C)NC(=O)C1Cc2c([nH]c3cc(Cl)ccc23)C2(CCN(CCc3ccccc3)CC2)N1` (stereo not drawn) were 95%, 65% and 15%.
The corresponding values for `COc1ccc(Cn2cncc2CN(CCC(C)C)C(=O)c2ccc(Cl)nc2Cl)cc1.O=C(O)C(F)(F)F` are 87%, 61% and 19%.
Consider `Fc1cccc(Nc2nc(NCc3ccc(Cl)c(Cl)c3)nc(Nc3cccc(F)c3)n2)c1`, for which the results for the Inhibition in the assay on Plasmodium falciparum [1], in the assay with Plasmodium falciparum [2] and with HepG2 were 99%, 7% and 0%, respectively.
The corresponding values for `FC(F)(F)c1ccc2[nH]c(-c3ccc(-c4cccc(CNCC5CCCO5)c4)cc3)nc2c1.O=C(O)C(F)(F)F` (stereo not drawn) are 100%, 100% and 36%.
For the compound `CCOC(=O)C1=C(C)NC2=C(C(=O)CCC2)C1c1cn(Cc2ccc(Cl)cc2Cl)nc1-c1ccccc1` (stereo not drawn), the results for the Inhibition with Plasmodium falciparum [1], in the assay with Plasmodium falciparum [2] and in the assay on HepG2 were 100%, 96% and 0%, respectively.
Taken in the same sequence, the figures for `CCN(CCS(C)(=O)=O)Cc1ccc(-c2ccc3ncnc(Nc4ccc(OCc5cccc(F)c5)c(Cl)c4)c3c2)o1.Cc1ccc(S(=O)(=O)O)cc1` were 100%, 63% and 5%.
In the case of `Cl.O=C(CCc1ccccc1)N[C@H](Cc1c[nH]c2ccccc12)C(=O)N1CCC(NCc2ccc3c(c2)Cc2ccccc2-3)CC1`, the Inhibition with Plasmodium falciparum [1] was 92%; in the assay on Plasmodium falciparum [2], 8%; in the assay with HepG2, 53%.
The corresponding values for `CCCCCCCCOc1c(OCC)cc(Cc2cnc(N)nc2N)cc1OCC` are 80%, 0% and 25%.
As for `O=C(Nc1cccc(-c2ccc(-c3nc4cc(C(F)(F)F)ccc4[nH]3)cc2)c1)c1cccnc1`, the Inhibition with Plasmodium falciparum [1] was 100%; with Plasmodium falciparum [2], 97%; in the assay on HepG2, 73%.
Taken in the same sequence, the figures for `CN(C)Cc1ccc(-c2cc3c(Nc4ccc(OCc5cccc(F)c5)c(Cl)c4)ncnc3s2)[nH]1` were 100%, 84% and 8%.
As to `Cc1ccccc1CNc1ccc2nc(N)nc(N)c2c1`, the Inhibition in the assay on Plasmodium falciparum [1] is reported as 100%; with Plasmodium falciparum [2], 90%; with HepG2 it was 59%.
The corresponding values for `Cc1ccccc1OCC(O)CN1CCC(C2CCN(CC(O)COc3ccccc3C)CC2)CC1` (stereo not drawn) are 100%, 51% and 12%.
The corresponding values for `CCCc1ccc(NC(=O)c2ccc(CN3CCCN(Cc4cccc(O)c4)CC3)cc2)cc1.O=C(O)C(F)(F)F` are 100%, 63% and 51%.
Taken in the same sequence, the figures for `CCNc1cc(C(=O)N[C@@H](Cc2ccccc2)[C@H](O)CNC23CC4CC(CC(C4)C2)C3)cc(N2CCCCS2(=O)=O)c1.Cl` were 98%, 99% and 3%.
Regarding `CCc1cn2c3c(cc(C(=O)N[C@@H](Cc4ccccc4)[C@H](O)CNC(C)C)cc13)N(C)S(=O)(=O)C2.O=CO`, the values for the Inhibition in the assay on Plasmodium falciparum [1], with Plasmodium falciparum [2] and with HepG2 were 98%, 98% and 16%, respectively.
Consider `Cc1ccccc1C1CCN(C2CCC(NC(=O)/C=C/c3ccc(C#N)cc3)CC2)CC1` (stereo not drawn), for which the Inhibition is reported as 87% in the assay on Plasmodium falciparum [1], 13% in the assay with Plasmodium falciparum [2] and 39% with HepG2.

(Values after ChEMBL document CHEMBL1157539, “Thousands of chemical starting points for antimalarial lead identification” (Nature, 2010).)
